The list is not random: actives were taken first. Their share in the collection is about 4.6%.
NLRP3 yeast inh – blocks the NALP3 inflammasome reconstituted in yeast | inhibition, % at 10 µM | hit rate 0.39% among 330,000 | Yeast reconstituted NLRP3/ASC/caspase-1, beta-gal luminescence, 24 h | AID 2825;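 active means inhibition of 50% or more; inactive means inhibition below 50%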;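 further: plate controls were induced DMSO wells for no effect and uninduced yeast grown without galactose for full effect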
tim10-1 inh – tim10-1 yeast growth inhibition | S. cerevisiae tim10-1 ts strain growth, BacTiter-Glo, 24 h | AID 463190 | inhibition, % at 20 µM | hit rate 2.2% among 330,000;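 active means inhibition of at least 40%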;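 further: mutant grown at 25 °C; 0% = DMSO wells with yeast and 100% = wells holding no yeast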
tim23-1 inh – inhibits growth of tim23-1 mutant yeast | S. cerevisiae tim23-1 growth, BacTiter-Glo luminescence, 24 h | inhibition, % at 20 µM | hit rate 1.3% among 330,000;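 active means growth inhibition of the mutant yeast at or above 50%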;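 further: temperature-sensitive mutant grown at 25 °C; plate controls were DMSO-treated mutant yeast for no effect and medium wells lacking yeast for full effect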
TIM10 inh – inhibits growth of TIM10 yeast strain | S. cerevisiae TIM10 strain growth, BacTiter-Glo luminescence, 24 h | inhibition, % at 10 µM | hit rate 1.4% among 330,000;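 active means inhibition of 40% or more at the single tested concentration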;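 further: wild-type TIM10 isogenic control strain grown at permissive 25 °C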
SKKanGAS inh – SKKanGAS growth inhibition; S. pyogenes SKKanGAS, kanamycin growth, BacTiter-Glo, 6 h; inhibition, % at 7.5 µM; hit rate 1.3% among 300,000;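 active means mean replicate score, as percent of positive control median, at least 50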;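 further: strain carries kanamycin resistance gene driven by streptokinase promoter and grows in 40 µg/ml kanamycin; loss of luminescence reflects streptokinase promoter inhibition or plain growth inhibition; 0% = median of DMSO wells and 100% = positive control at its reference dose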
TIM10 conf – confirmation of TIM10 yeast growth inhibitors. hit rate 63% among 4,600. AID 463215. S. cerevisiae tim10 strain growth, BacTiter-Glo luminescence, 24 h. inhibition, % at 10 µM. shares compounds with TIM10 inh;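 active means inhibition of yeast growth at or above a set limit in either of two replicates at 10 µM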;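 further: this counterscreen used the strain with wild-type TIM10; 0% = yeast with DMSO and 100% = medium wells lacking yeast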
* marks the source's active call; other numbers are inactive results; ? = inconclusive; · = no result shown.

SMILES	NLRP3 yeast inh	tim10-1 inh	tim23-1 inh	TIM10 inh	SKKanGAS inh	TIM10 conf
CCOC(=O)c1sc(NC(=O)c2ccc(Br)o2)cc1C	17	-13	15	6	-13	·
O=c1[nH]c(COc2ccc(Cl)cc2Br)nc2ccccc12	32	10	28	-6	5	·
S=C(NCc1ccco1)Nc1cc(-c2ccccc2)[nH]n1	17	33	41	40*	-4	31
Nc1c(C(=O)c2ccccc2)oc2ccccc12	-22	16	29	23	-6	·
COc1cccc2cc(C(=O)CS(=O)(=O)c3ccc(C)cc3)c(=O)oc12	9	33	37	-4	-6	·
CC1(C)CC(=O)C2=C(C1)OC1=C(C(=O)CC(C)(C)C1)C2c1cc([N+](=O)[O-])cc([N+](=O)[O-])c1O	17	17	18	6	18	·
COc1ccc(CCN2CC(C(=O)NCC(=O)Nc3ccc(F)c(F)c3)CC2=O)cc1OC (centres undefined)	9	12	-4	-5	17	·
CCn1c(=O)c(CCC(=O)N2CCN(c3ccccn3)CC2)c(C)c2c(C)nn(-c3ccccc3)c21	21	24	32	25	35	·
Cc1nc(NC(=O)c2ccccc2)sc1-c1csc(N)n1	17	35	26	44*	0	24
Cc1cc(/C=C2\SC(=O)N(C)C2=O)c(C)n1-c1ccc(S(N)(=O)=O)cc1	5	-5	22	-14	11	·
CCc1cccc(CC)c1NC(=S)NC(C)c1ccccc1 (centres undefined)	8	39	26	53*	5	39*
CC(C)c1ccc(S(=O)(=O)N2CCN(C(=O)CN3C(=O)c4ccccc4C3=O)CC2)cc1	7	-14	-18	-22	·	·
Cc1c(N=C2NN=C(c3c[nH]c4ccccc34)CS2)c(=O)n(-c2ccccc2)n1C	12	25	11	13	-4	·
Cn1c(C2=C(O)CN(c3ccccc3)C2=N)nc2ccccc21	1	-9	-3	-3	-6	·
Cc1ccc(-c2nc3cc(NS(=O)(=O)c4ccc(C)cc4)ccc3o2)cc1	7	35	35	45*	85*	37*
Cc1ccc(-c2noc(CSc3nnc(-c4ccncc4)n3-c3ccc(C)cc3)n2)cc1	-10	38	40	43*	-16	39*
Oc1ccc(N=Nc2c(O)ccc3ccccc23)cc1	35	33	49	54*	38	65*
Fc1ccc(/C=N/n2c(-c3cccs3)n[nH]c2=S)cc1	21	30	41	45*	-7	28
O=C(c1ccccc1O)N1N=C(c2ccccc2)CC1(O)C(F)(F)F (centres undefined)	-6	29	34	46*	-2	4
O=C(COc1ccc2c(-c3ccccc3)cc(=O)oc2c1)Nc1cccnc1	7	-11	-31	-13	3	·
O=C(/C=C/c1ccc(O)c(O)c1)c1ccccc1O	14	33	27	42*	-5	11
O=C(C1CCC(Cn2c(=S)[nH]c3ccccc3c2=O)CC1)N1CCN(c2ccccc2)CC1 (centres undefined)	7	26	31	46*	?	37*
O=C(COc1cccc(NC(=O)c2cccc([N+](=O)[O-])c2)c1)c1ccc(Br)cc1	15	29	29	42*	15	31*
Cc1c2c(nc3ccccc13)CC(C)(C)CC2=O	11	6	24	-6	-3	·
CCC(c1nnc(SCc2nc3ccccc3s2)n1Cc1ccccc1)N(C)C (centres undefined)	22	33	23	41*	-1	-18
SMILES	NLRP3 yeast inh	tim10-1 inh	tim23-1 inh	TIM10 inh	SKKanGAS inh	TIM10 conf
CCn1cc([N+](=O)[O-])c(C(=O)N2N=C3/C(=C/c4cccs4)CCCC3C2c2cccs2)n1 (centres undefined)	12	33	27	41*	8	9
COC(=O)Cc1[nH]c(=S)[nH]c1C(=O)OC	5	-2	16	-5	2	·
CC1CCCC(NC(=O)NC(=O)CCl)C1C (centres undefined)	-23	32	47	37	-9	·
Cc1c(C(=O)OC2CCCCC2)[nH]c2c1C(=O)CC(C)(C)C2	36	-7	21	96*	2	-7
COc1ccc(Cn2c(=O)oc3ccc(C)cc32)cc1	30	-6	18	97*	6	5
O=C1Nc2cc3c(cc2C1=O)sc1ccccc13	23	22	0	50*	-10	68*
Nc1cc(OC(=O)c2cccs2)nn1S(=O)(=O)c1ccccc1	0	37	15	55*	3	1
CC[C@]12c3[nH]c4ccccc4c3CCN1C(=O)C(CC(=O)NCCCOC)C[C@@H]2C(=O)N1CCN(C(=O)c2ccco2)CC1 (some centres undefined)	-3	5	16	5	·	·
CCNC(=S)NN=C1c2ccccc2-c2ccccc21	41	37	7	44*	8	25
C=CCNC(=O)c1cc2sccc2n1C	8	-13	-4	-23	-7	·
Cc1ccc(NC(=O)c2nc[nH]c2C(=O)N[C@H](C)c2ccccc2)cc1	15	-19	31	5	·	·
Cc1cccc(C)c1NC(=O)CN1C(=O)COc2ccccc21	17	11	-1	1	-3	·
O=[N+]([O-])C(=C1Nc2ccccc2N1)/C(Cl)=C(/Cl)Br	-8	26	37	57*	0	41*
O=[N+]([O-])c1ccc2c(OCc3nnc(-c4ccccc4Br)o3)ncnc2c1	4	-21	32	45*	-2	31*
Cn1c(SCC(=O)Nc2cc(C(C)(C)C)nn2-c2ccccc2)nc2ccccc21	9	29	40	43*	-11	-20
O=C(Nc1cccc(NC(=O)c2cccs2)c1)c1ccc([N+](=O)[O-])o1	1	35	33	56*	59*	62*
O=C1CC(c2ccco2)CC(O)=C1C=Nc1cc(Cl)ccc1O (centres undefined)	18	24	-6	16	4	·
COc1ccc(CN2CCN(C3CCC3)CC2CCO)cc1C (centres undefined)	15	-6	-5	-6	-6	·
COc1cc2cc(Oc3ccc4ccc(=O)oc4c3)c(=O)oc2cc1OC(C)=O	6	13	14	8	46	·
C[C@H](CO)N1C[C@H](C)[C@@H](CN(C)C)Oc2c(NS(=O)(=O)c3cccs3)cccc2C1=O	-10	-10	-5	1	·	·
C=CCSc1nc2ccccc2n1C(=O)/C=C/c1ccc(OC)c(OC)c1	·	·	·	·	-3	·
CCOC(=O)CSc1nnc(-c2ccoc2C)n1-c1ccc(OCC)cc1	1	37	25	45*	0	-5
CC1CC(C)CN(C(=O)CCNC(=O)c2ccccc2Cl)C1 (centres undefined)	15	21	15	11	-2	·

Screening results as filed in PubChem BioAssay.
